# Assay results taken from PubChem BioAssay.
# Values joined by “and” are separate entries in the source; they are usually repeats but may differ in a detail not shown here. Equal values may be shown once. Inconclusive results are not listed. For some of these results: Potency and affinity values are given separately. The source holds several records for some structures; these can differ, active in one and inactive in another. Active and inactive are the calls of the source. Unless noted, no rule for the calls is given here.
# What was measured:
# [1] = antimalarial activity against Dd2 strain (AID 2302;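 active = growth inhibition above 50% at the single 2 µM test dose, taken to imply half-maximal potency below 2 µM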;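 also: 0% = DMSO untreated growth and 100% = chloroquine plus artemisinin killed control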); settings: P. falciparum Dd2 in RBCs, LDH growth readout, 72 h; at 2 µM; stronger effect = higher value
# [2] = HepG2 cytotoxicity, primary screen, cytotoxicity control for P. falciparum antimalarial project, cell-based, ATP luminescence (AID 2303;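 active = inhibition above 50%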;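 also: 0% = DMSO wells and 100% = digitonin-killed cells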); settings: HepG2 viability, 24-48 h, at 10 µM, stronger effect = higher value
# [3] = biological target: L-lactate dehydrogenase (Plasmodium falciparum (isolate CDC / Honduras)) (UniProt Q27743); assay: PfLDH activity inhibition – cell lysate, 3D7 strain, counter-screen for P. falciparum growth inhibition project (AID 2304);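 also: 0% = vehicle and 100% = reference inhibitor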; settings: P. falciparum 3D7 crude extract, LDH APAD/NBT absorbance; at 2 µM; stronger effect = higher value
# Sequence of L-lactate dehydrogenase (Plasmodium falciparum (isolate CDC / Honduras)) (Q27743 whole entry, looked up): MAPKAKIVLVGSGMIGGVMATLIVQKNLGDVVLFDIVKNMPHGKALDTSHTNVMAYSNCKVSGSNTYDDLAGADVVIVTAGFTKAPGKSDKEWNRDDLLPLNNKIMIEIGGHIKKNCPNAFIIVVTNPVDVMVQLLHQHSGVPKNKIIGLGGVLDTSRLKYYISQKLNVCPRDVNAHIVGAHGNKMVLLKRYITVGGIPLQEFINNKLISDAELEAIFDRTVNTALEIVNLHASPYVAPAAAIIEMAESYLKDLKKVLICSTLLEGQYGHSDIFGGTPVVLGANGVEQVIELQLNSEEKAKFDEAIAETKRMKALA
# [4] = inhibition of 3D7 malaria parasite growth – strain 3D7 (AID 2306);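 also: 0% = DMSO wells and 100% = chloroquine plus artemisinin control wells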; settings: P. falciparum 3D7 erythrocytic growth, LDH absorbance, 72 h; at 2 µM; stronger effect = higher value
# [5] = biological target: Calcium-dependent protein kinase 1 (Plasmodium falciparum (isolate 3D7)) (UniProt P62344); assay: PfCDPK1 kinase inhibitors, biochemical, TCAMS library (AID 1159585; cut-off not given, nearly all actives have IC50 up to about 0.98 µM;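 also: inhibitors leave more ATP so luminescence rises with inhibition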); settings: recombinant PfCDPK1, Kinase-Glo ATP depletion luminescence
# Sequence of Calcium-dependent protein kinase 1 (Plasmodium falciparum (isolate 3D7)) (P62344 whole entry, looked up): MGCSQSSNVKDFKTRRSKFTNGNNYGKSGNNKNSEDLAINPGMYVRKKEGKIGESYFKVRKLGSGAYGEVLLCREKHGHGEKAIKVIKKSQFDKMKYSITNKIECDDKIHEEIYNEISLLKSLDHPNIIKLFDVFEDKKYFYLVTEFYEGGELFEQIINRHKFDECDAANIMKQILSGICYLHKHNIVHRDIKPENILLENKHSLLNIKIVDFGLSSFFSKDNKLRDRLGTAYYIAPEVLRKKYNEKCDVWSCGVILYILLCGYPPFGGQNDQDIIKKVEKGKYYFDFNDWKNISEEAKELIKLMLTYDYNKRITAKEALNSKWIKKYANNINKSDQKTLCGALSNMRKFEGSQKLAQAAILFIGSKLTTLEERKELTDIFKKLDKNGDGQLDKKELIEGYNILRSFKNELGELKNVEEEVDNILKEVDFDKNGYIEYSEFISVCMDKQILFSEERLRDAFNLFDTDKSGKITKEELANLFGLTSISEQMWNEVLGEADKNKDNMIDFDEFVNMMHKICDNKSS
# [6] = biological target: Plasmodium falciparum protein kinase 6 (PK6, PF3D7_1337100) (UniProt Q8IDW1); assay: PfPK6 kinase inhibitors, biochemical, TCAMS library (AID 1159586); settings: recombinant PfPK6, Kinase-Glo ATP depletion luminescence
# Sequence of Plasmodium falciparum protein kinase 6 (PK6, PF3D7_1337100) (Q8IDW1 1-305): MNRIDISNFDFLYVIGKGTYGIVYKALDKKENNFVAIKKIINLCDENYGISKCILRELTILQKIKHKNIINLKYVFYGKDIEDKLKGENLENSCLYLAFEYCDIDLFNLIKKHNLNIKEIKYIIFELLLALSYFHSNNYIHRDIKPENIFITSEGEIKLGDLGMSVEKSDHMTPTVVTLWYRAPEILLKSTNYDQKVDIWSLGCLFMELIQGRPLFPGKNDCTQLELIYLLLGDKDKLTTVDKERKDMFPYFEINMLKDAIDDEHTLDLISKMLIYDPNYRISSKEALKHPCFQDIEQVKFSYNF
# [7] = biological target: Protein kinase 7 (PK7), Plasmodium falciparum 3D7 (PF3D7_0213400) (UniProt Q7YTF7); assay: inhibition of Plasmodium PK7 catalytic activity – biochemical, TCAMS antimalarial set, Kinase-Glo luminescence (AID 1159587); settings: recombinant PfPK7, Kinase-Glo ATP depletion luminescence
# Sequence of Protein kinase 7 (PK7), Plasmodium falciparum 3D7 (PF3D7_0213400) (Q7YTF7 1-343): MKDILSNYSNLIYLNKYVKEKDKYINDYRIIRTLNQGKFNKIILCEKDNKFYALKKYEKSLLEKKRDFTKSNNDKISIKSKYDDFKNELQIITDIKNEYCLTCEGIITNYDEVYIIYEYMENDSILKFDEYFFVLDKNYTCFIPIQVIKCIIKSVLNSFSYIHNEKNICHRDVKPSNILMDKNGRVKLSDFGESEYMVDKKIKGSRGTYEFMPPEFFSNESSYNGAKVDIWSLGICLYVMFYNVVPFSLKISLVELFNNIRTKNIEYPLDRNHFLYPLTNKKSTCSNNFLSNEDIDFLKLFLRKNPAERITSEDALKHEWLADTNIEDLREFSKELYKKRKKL
# [8] = biological target: Calcium-dependent protein kinase 4 (Plasmodium falciparum (isolate 3D7)) (UniProt Q8IBS5); assay: PfCDPK4 kinase inhibitors, biochemical, TCAMS library (AID 1159588; cut-off not given, nearly all actives have IC50 up to about 0.91 µM); settings: recombinant PfCDPK4, Kinase-Glo ATP depletion luminescence
# Sequence of Calcium-dependent protein kinase 4 (Plasmodium falciparum (isolate 3D7)) (Q8IBS5 whole entry, looked up): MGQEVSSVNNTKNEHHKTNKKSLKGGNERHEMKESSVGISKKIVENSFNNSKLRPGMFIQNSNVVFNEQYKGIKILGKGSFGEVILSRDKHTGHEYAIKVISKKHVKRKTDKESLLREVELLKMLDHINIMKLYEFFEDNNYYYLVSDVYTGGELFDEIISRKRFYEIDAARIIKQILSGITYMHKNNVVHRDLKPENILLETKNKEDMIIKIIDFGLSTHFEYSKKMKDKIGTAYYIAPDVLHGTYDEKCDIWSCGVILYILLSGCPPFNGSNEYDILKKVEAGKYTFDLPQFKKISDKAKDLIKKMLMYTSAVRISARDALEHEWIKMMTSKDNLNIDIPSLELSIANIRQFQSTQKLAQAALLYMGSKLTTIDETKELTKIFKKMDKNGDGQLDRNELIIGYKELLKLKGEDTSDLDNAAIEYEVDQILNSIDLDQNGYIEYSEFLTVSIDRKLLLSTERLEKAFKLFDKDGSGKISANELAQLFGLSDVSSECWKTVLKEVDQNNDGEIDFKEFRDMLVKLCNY
# [9] = growth inhibition of DIPG glioma cells, dose response, cell-based, SU-DIPG-XVII, MIPE5.0, CellTiter-Glo, qHTS (AID 1347060; cut-off not given, nearly all actives have AC50 up to about 26 µM;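 as to AC50: cells exposed to compound for 48 hours before viability readout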); settings: SU-DIPG-XVII viability, CellTiter-Glo ATP luminescence
# [10] = growth inhibition of DIPG glioma cells, dose response, cell-based, SU-DIPG-XIII, MIPE4.0, CellTiter-Glo, qHTS (AID 1347061; cut-off not given, nearly all actives have AC50 up to about 37 µM;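 also: cells exposed to compound for 48 hours before readout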); settings: SU-DIPG-XIII viability, CellTiter-Glo ATP luminescence
# [11] = growth inhibition of DIPG glioma cells, dose response, cell-based, JHH-DIPG-1, MIPE4.0, CellTiter-Glo, qHTS (AID 1347062; cut-off not given, nearly all actives have AC50 up to about 27 µM;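 as to AC50: cells exposed to compound for two days before readout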); settings: JHH-DIPG-1 viability, CellTiter-Glo ATP luminescence
# [12] = growth inhibition of DIPG glioma cells, dose response, cell-based, SU-DIPG-IV, MIPE4.0, CellTiter-Glo, qHTS (AID 1347063; cut-off not given, nearly all actives have AC50 up to about 30 µM;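 also: compound exposure lasted 48 hours before the viability readout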); settings: SU-DIPG-IV viability, CellTiter-Glo ATP luminescence
# [13] = growth inhibition of DIPG glioma cells, dose response, cell-based, SU-DIPG-XIII, MIPE5.0, CellTiter-Glo, qHTS (AID 1347064; cut-off not given, nearly all actives have AC50 up to about 23 µM;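 as to AC50: cells exposed to compound for 48 hours before the viability read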); settings: SU-DIPG-XIII viability, CellTiter-Glo ATP luminescence
# [14] = viability loss in pontine glioma line – cell-based, SU-DIPG-XXV, MIPE5.0, CellTiter-Glo, qHTS, dose response (AID 1347065; cut-off not given, nearly all actives have AC50 up to about 26 µM;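 also: cells exposed to compound for 48 hours before ATP readout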); settings: CellTiter-Glo ATP luminescence
# [15] = JHH-DIPG-1 glioma cell viability, MIPE5.0 library, CellTiter-Glo luminescence, qHTS (AID 1347067; cut-off not given, nearly all actives have AC50 up to about 26 µM;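 also: cells exposed to compound for 48 hours before readout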); settings: JHH-DIPG-1 glioma viability, CellTiter-Glo ATP luminescence
# [16] = SU-DIPG-XXV glioma cell viability, MIPE5.0 library, qHTS (AID 1347068; cut-off not given, nearly all actives have IC50 up to about 30 µM;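 as to IC50: cells exposed to compound for 48 hours before viability readout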)
# [17] = sensitizers of A549 cells to miR-34 induction, primary screen, imaging, A549 dox-inducible miR-34, nuclei and caspase counts (AID 1347080;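 active = compounds whose cell count with miR-34 switched on is under 0.7 times the count with it off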); settings: A549 miR-34 inducible, Hoechst nuclei count, 48 h
# [18] = survival rescue of mitochondrial mutant cells in low glucose, primary screen, MELAS cybrids, Rieske KO mouse fibroblasts, CellTiter-Glo (AID 1508586;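 active = mean z-score across replicates of 1.96 or higher in either the MELAS or the Rieske mutant cell line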;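 also: z relative to plate mean and SD of compound and empty wells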)
# [19] = system: Aerobactin synthetase IucA (Klebsiella pneumoniae); assay: IucA aerobactin synthetase inhibitors, biochemical, Tocris library, absorbance (AID 1345561); settings: purified IucA enzyme assay, absorbance (OD) read-out; stronger effect = lower value;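 tested at 8 µM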;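 also: 100% = enzyme without compound and 0% = no enzyme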
# [20] = viability rescue of complex I mutant cybrids, primary screen, cell-based, galactose medium, ATP luminescence (AID 1645843;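 active = z-score of at least 1.8 in each of two replicates, scored against plate mean and spread of sample wells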;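 also: positive z means more ATP and so rescue of galactose-driven cybrid death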); settings: complex I mutant cybrid cells, 72 h, stronger effect = higher value
# [21] = liver-stage malaria parasite growth inhibition, primary screen, cell-based, HepG2, luciferase luminescence, HepG2 viability (AID 624349; in the data active = parasite load remaining mostly below about 12%, no sharp cut-off; inactive = mostly above about 10%;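 also: 100% = mean of DMSO negative control wells on the same plate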); settings: P. berghei liver stage in HepG2, luciferase luminescence, concentration not given here; parasite load remaining: stronger effect = lower value; viability: measured here: HepG2 viability without parasites
# [22] = SU-DIPG-VI glioma cell viability, MIPE4.0 library, CellTiter-Glo luminescence, qHTS (AID 1347066; cut-off not given, nearly all actives have AC50 up to about 30 µM;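 also: cells exposed to compound for 48 hours before readout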); settings: CellTiter-Glo ATP luminescence
# [23] = biological target: NAD(+) hydrolase SARM1 (Homo sapiens) (UniProt Q6SZW1); assay: SARM1 TIR NADase inhibitors, cell lysate, NAD-Glo luminescence (AID 1508614;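 active = compound whose remaining NAD level is above about 45 nM, limit read from the data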;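 also: higher remaining NAD means stronger inhibition of SARM1 NADase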); settings: SAM-TIR HEK293T lysate NADase, at 1 µM, stronger effect = higher value
# Sequence of NAD(+) hydrolase SARM1 (Homo sapiens) (Q6SZW1 whole entry, looked up, the tested form may be a part): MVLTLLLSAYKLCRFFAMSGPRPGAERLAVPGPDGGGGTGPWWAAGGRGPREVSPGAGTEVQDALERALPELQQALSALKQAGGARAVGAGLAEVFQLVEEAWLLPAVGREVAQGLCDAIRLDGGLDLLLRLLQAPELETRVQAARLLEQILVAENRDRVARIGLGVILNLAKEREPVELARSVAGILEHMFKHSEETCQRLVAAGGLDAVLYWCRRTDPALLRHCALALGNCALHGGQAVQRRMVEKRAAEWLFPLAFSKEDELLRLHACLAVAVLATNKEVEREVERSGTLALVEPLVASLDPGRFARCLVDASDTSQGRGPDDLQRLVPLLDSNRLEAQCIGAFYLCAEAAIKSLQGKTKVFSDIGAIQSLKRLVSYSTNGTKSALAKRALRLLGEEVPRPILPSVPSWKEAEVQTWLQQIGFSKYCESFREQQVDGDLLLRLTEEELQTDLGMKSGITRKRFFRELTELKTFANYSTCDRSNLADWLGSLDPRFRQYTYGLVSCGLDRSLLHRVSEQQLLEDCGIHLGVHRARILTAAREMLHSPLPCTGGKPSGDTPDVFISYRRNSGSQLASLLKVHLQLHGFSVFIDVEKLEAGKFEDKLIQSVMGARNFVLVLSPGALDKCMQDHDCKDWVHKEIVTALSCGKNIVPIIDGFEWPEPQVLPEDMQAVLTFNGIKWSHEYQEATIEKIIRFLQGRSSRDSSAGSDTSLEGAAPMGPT
# [24] = biological target: Mitogen-activated protein kinase 7 (Homo sapiens) (UniProt Q13164); assay: ERK5 transactivation activators in reporter cells, primary screen, cell-based, HTS (AID 1508626;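 active = luciferase signal above three times the same-plate solvent-only control wells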;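 also: luciferase driven by Gal4-ERK5 fusion binding five Gal4 sites before minimal TATA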); settings: HeLa Gal4-ERK5 transactivation, 18 h, at 5 µM, stronger effect = higher value
# Sequence of Mitogen-activated protein kinase 7 (Homo sapiens) (Q13164 whole entry, looked up, the tested form may be a part): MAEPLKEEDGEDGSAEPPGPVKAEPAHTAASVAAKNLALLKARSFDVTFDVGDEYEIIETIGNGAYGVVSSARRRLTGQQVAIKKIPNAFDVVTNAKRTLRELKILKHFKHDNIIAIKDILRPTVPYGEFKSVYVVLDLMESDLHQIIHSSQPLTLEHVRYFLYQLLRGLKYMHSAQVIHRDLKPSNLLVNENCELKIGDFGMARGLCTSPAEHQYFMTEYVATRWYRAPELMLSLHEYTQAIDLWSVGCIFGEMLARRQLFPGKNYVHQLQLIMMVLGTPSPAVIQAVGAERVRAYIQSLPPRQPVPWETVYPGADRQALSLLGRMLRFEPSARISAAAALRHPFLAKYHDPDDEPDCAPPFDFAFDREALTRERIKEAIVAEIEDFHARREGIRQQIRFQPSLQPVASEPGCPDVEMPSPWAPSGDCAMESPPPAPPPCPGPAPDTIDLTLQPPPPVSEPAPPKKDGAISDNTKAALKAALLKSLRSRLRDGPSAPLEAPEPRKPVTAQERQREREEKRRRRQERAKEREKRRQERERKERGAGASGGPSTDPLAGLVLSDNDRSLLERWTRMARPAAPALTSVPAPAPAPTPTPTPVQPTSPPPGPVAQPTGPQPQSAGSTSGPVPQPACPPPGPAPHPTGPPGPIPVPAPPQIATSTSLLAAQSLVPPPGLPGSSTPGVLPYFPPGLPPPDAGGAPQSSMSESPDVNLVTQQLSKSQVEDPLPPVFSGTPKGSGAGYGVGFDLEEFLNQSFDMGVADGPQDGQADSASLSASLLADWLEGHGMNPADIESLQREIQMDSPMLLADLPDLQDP
# [25] = stronger effect = lower value, cell number ratio, induced over uninduced
# [26] = measured here: relative caspase fold change +Dox/-Dox
# [27] = measured here: total cells with miR-34 induction, stronger effect = lower value
# [28] = measured here: total cells without miR-34 induction
# [29] = MELAS cybrid survival, CellTiter-Glo 48 h, stronger effect = higher value
# [30] = Rieske KO mouse fibroblast survival, CellTiter-Glo 72 h
structure (smiles),measurement,setting,value
CCS(=O)(=O)Nc1ccc2[nH]c(O)c(C(=Nc3ccc(CN4CCCCC4)cc3)c3ccccc3)c2c1,growth inhibition,[1],74% (active)
same,inhibition,[2],53% (active)
same,inhibition,[3],6% (inactive)
same,growth inhibition,[4],87% (active)
same,outcome,[5],inactive
same,outcome,[6],inactive
same,outcome,[7],inactive
same,outcome,[8],inactive
same,AC50,[9],263 nM (active)
same,AC50,[10],662 nM (active)
same,AC50,[11],5900 nM (active)
same,AC50,[12],5900 nM (active)
same,AC50,[13],263 nM (active)
same,AC50,[14],83.3 nM (active)
same,AC50,[15],742 nM (active)
same,IC50,[16],468 nM (active)
same,fold change,[17]; [25],1 (inactive)
same,fold change,[17]; [26],0.435
same,cell count,[17]; [27],720
same,cell count,[17]; [28],718
same,z-score,[18]; [29],0.158 (inactive)
same,z-score,[18]; [30],-2.81
CCCCCCCc1ccc(-c2c(C)[nH]c(C)c(Cl)c2=O)cn1,growth inhibition,[1],96% (active)
same,inhibition,[2],-4% (inactive)
same,inhibition,[3],-2% (inactive)
same,growth inhibition,[4],99% (active)
same,outcome,[5],inactive
same,outcome,[6],inactive
same,outcome,[7],inactive
same,outcome,[8],inactive
CS(=O)(=O)CCNCc1nc(-c2ccc3ncnc(Nc4ccc(OCc5cccc(F)c5)c(Cl)c4)c3c2)cs1,growth inhibition,[1],34% (inactive)
same,inhibition,[2],8% (inactive)
same,inhibition,[3],-3% (inactive)
same,growth inhibition,[4],98% (active)
same,outcome,[5],inactive
same,outcome,[6],inactive
same,outcome,[7],inactive
same,outcome,[8],inactive
same,remaining activity,[19],122% (inactive)
same,fold change,[17]; [25],0.987 (inactive)
same,fold change,[17]; [26],0.867
same,cell count,[17]; [27],7720
same,cell count,[17]; [28],7820
same,z-score,[20],-0.46 (inactive)
COc1ccc(-c2cc(C(=O)N[C@@H](CC3CCCCC3)C(=O)NCCN3CCCCC3)ccc2O)cc1,growth inhibition,[1],72% (active)
same,inhibition,[2],3% (inactive)
same,inhibition,[3],0% (inactive)
same,growth inhibition,[4],98% (active)
same,outcome,[5],inactive
same,outcome,[6],inactive
same,outcome,[7],inactive
same,outcome,[8],inactive
C=C[C@H]1CN2CC[C@H]1C[C@H]2[C@H](O)c1ccnc2ccc(OC)cc12,growth inhibition,[1],99% (active) and 22% (inactive) and 79% (active)
same,inhibition,[2],13% (inactive) and -12% (inactive) and -6% (inactive)
same,inhibition,[3],-4% (inactive) and -7% (inactive)
same,growth inhibition,[4],100% (active) and 97% (active) and 99% (active)
same,parasite load remaining,[21],49.1% (inactive)
same,viability,[21],193%
same,outcome,[5],inactive
same,outcome,[6],inactive
same,outcome,[7],inactive
same,outcome,[8],inactive
same,outcome,[9],inactive
same,outcome,[11],inactive
same,outcome,[12],inactive
same,outcome,[13],inactive
same,outcome,[14],inactive
same,outcome,[22],inactive
same,outcome,[15],inactive
same,outcome,[16],inactive
same,fold change,[17]; [25],0.942 (inactive)
same,fold change,[17]; [26],0.791
same,cell count,[17]; [27],9260
same,cell count,[17]; [28],9830
same,z-score,[18]; [29],-0.0548 (inactive)
same,z-score,[18]; [30],1.17
same,remaining NAD,[23],10 nM (inactive)
same,luciferase signal,[24],140 AU (inactive)
same,z-score,[20],-0.735 (inactive)
